We go through 14 compounds from PubChem BioAssay (NCATS).

A short description of assay [1]: Primary qHTS for Huh7 cytotoxicity: counterscreen for inhibitors of MERS-S pseudotyped particle cell entry (AID 1479147). The settings on record: outcome: dose series up to 57.1 µM unless noted.
The nature of assay [2]: Primary qHTS for Vero E6 cytotoxicity: counterscreen for inhibitors of SARS-S pseudo-typed particle cell entry (AID 1479150). The settings on record: outcome: dose series up to 57.1 µM unless noted. On the technique in general: In qHTS, concentration-response curves come from the screen itself.
A short description of assay [3]: Primary qHTS for inhibitors of MERS-S pseudo-typed particle cell entry (AID 1479149). Also: nearly all actives have a fitted effect of over 60% in size. As to activity change, negative = inhibition: % is scaled to controls: 0 for no effect and ±100 for the full control effect. The settings on record: outcome: dose series up to 57.1 µM unless noted.
Assay [4] is described as follows: Cytotoxicity counterscreen for inhibitors of SARS-CoV-2 cell entry (AID 1645845). Also: nearly all actives have a fitted effect of over 50% in size. The settings on record: outcome: dose series up to 57.1 µM unless noted. A digest of the protocol:
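HEK293-ACE2 cells (Expi293F stably expressing human ACE2) seeded overnight, then compound for 1 h plus 48 h at 37C. Viability as ATP content by luminescence; normalized to wells with cells and media-only wells.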

Assay [5] concerns the target Glutathione peroxidase 1 (Homo sapiens) (UniProt P07203). Briefly: Primary qHTS Assay for Inhibitors of Recombinant Selenoprotein Glutathione Peroxidase 1 (GPX1) (AID 1845191; active = well fitted curve in the direction sought with a large enough effect; an effect the other way counts as inactive or inconclusive; also: nearly all actives have a fitted effect of over 65% in size; as to activity, negative = inhibition: % is scaled to controls: 0 for no effect and ±100 for the full control effect). A digest of the protocol: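 GR-coupled assay: compounds preincubated 30 min at room temperature with GPX1, then reaction started with CHP; final 10 nM GPX1, 1 mM GSH, 0.5 mM CHP, 0.5 mM NADPH, 100 nM GR, 0.01% BSA, pH 7.5 Tris buffer. NADPH fluorescence (340/450 nm) read at 0 and 15 min.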

A short description of assay [6]: Confirmatory qHTS for VERO E6 Cytotoxicity Assay: Counterscreen for SARS-CoV-2 CPE Assay (AID 1508605). Also: % is scaled to controls: 0 for no effect and ±100 for the full control effect; nearly all actives have a fitted effect of over 60% in size.
A short description of assay [7]: Primary qHTS to identify inhibitors of SARS-CoV-2 cell entry (AID 1645846). Also: nearly all actives have a fitted effect of over 45% in size. Also: potency is read from the fitted curve at half-maximal effect. To be noted: SARS-CoV-2 pseudovirus cell entry assay, luminescence; activity change, negative = inhibition: at 57.1 µM (top of the series) unless noted. In a few lines: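 Data are normalized to wells receiving SARS-CoV-2-S pseudoparticles and those given bald particles. Entry signal was luciferase luminescence in stable hACE2 Expi293F cells, 48 hr post-infection, after 1 hr compound pretreatment.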

A short description of assay [8]: Confirmatory qHTS to identify inhibitors of SARS-CoV-2 cell entry (AID 1645844). Also: potency is read from the fitted curve at half-maximal effect; nearly all actives have a fitted effect of over 45% in size. A digest of the protocol:
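HEK293-ACE2 cells were pretreated 1 h with compound, then infected with MLV-based pseudoparticles bearing C-terminally truncated Wuhan-Hu-1 spike for 48 h at 37C; luciferase luminescence normalized to spike PP and bald PP wells.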

The target in assay [9] is Cytochrome P450 2C9 (Homo sapiens) (UniProt P11712). In words: qHTS Assay for Inhibitors and Substrates of Cytochrome P450 2C9 (AID 883; active = well fitted curve in the direction sought with a large enough effect; an effect the other way counts as inactive or inconclusive; also: % is scaled to controls: 0 for no effect and ±100 for the full control effect; nearly all actives have a fitted effect of over 60% in size). In a few lines: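 Human CYP2C9 (10nM) with Luciferin-H at 100uM (its KM) in 25mM KPO4; compound preincubated 10 min at 37C, then NADPH regeneration for 60 min at 37C. Luciferin read by luminescence after detection reagent; normalized to 57uM sulphaphenazole as full inhibition.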

Assay [10] has as its target Cytochrome P450 2C19 (Homo sapiens) (UniProt P33261). In words: qHTS Assay for Inhibitors and Substrates of Cytochrome P450 2C19 (AID 899; active = well fitted curve in the direction sought with a large enough effect; an effect the other way counts as inactive or inconclusive; also: % is scaled to controls: 0 for no effect and ±100 for the full control effect; nearly all actives have a fitted effect of over 60% in size). In a few lines:
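5 nM human CYP2C19 with 10uM Luciferin-H EGE (at KM) in 50mM KPO4, compound preincubated 10 min at 37C, then NADPH regeneration for 60 min at 37C. Luciferin read by luminescence after detection reagent; normalized to 57uM ketoconazole as full inhibition.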

Assay [11] in a line: Confirmatory qHTS for activators (rescue) of SARS-CoV-2 Cytopathic Effect (CPE) (AID 1508606). Also: potency is read from the fitted curve at half-maximal effect; nearly all actives have a fitted effect of over 70% in size.
Assay [12] addresses Alpha-galactosidase (Coffea arabica) (UniProt Q42656). Briefly: Counterscreen for Glucocerebrosidase Inhibitors: qHTS Assay for Coffee Bean alpha-Galactosidase at pH 4.5 (AID 957; active = well fitted curve in the direction sought with a large enough effect; an effect the other way counts as inactive or inconclusive;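 also: plate controls were enzyme alone for no effect and no enzyme for full effect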). In a few lines: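 Green coffee bean enzyme (2 nM final) was incubated with compounds (0.7 nM to 77 uM) and 4-methylumbelliferyl alpha-D-galactopyranoside (80 uM final) in 50 mM citric acid, 0.005% Tween-20, pH 4.5, 20 min at room temperature; AC50 from Hill fits.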
(In general: The purpose of a counterscreen is to sort out artefacts and off-target activity.)

The target is the same in assay [13]. In words: Counterscreen for Glucocerebrosidase Inhibitors: qHTS Assay for Coffee Bean alpha-Galactosidase at pH 5.9 (AID 998; active = well fitted curve in the direction sought with a large enough effect; an effect the other way counts as inactive or inconclusive;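 also: plate controls were uninhibited enzyme for no effect and no-enzyme basal signal for full effect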). A digest of the protocol:
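Green coffee bean enzyme (2 nM) with 4-methylumbelliferyl alpha-D-galactopyranoside (80 uM) in 50 mM citric acid, 0.005% Tween-20, pH 5.9, 20 min at room temperature; compounds 0.7 nM–77 uM. Stopped at pH 10, fluorescence Ex365/Em440; Hill-fit AC50.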

Assay [14] is described as follows: Validation screen for inhibitors of Lassa infection (AID 463096). Also: % is scaled to controls: 0 for no effect and ±100 for the full control effect.
Assay [15] deals with Phospholipid hydroperoxide glutathione peroxidase GPX4 (Homo sapiens) (UniProt P36969). In words: Primary qHTS Assay for Inhibitors of Recombinant Selenoprotein Glutathione Peroxidase 4 (GPX4) (AID 1845192; active = well fitted curve in the direction sought with a large enough effect; an effect the other way counts as inactive or inconclusive; also: % is scaled to controls: 0 for no effect and ±100 for the full control effect; nearly all actives have a fitted effect of over 65% in size). In a few lines: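 GR-coupled assay: recombinant GPX4 preincubated 30 min with compound at room temperature; final 200 nM GPX4, 1 mM GSH, 0.5 mM cumene hydroperoxide, 0.5 mM NADPH, 100 nM GR, 0.01% BSA, pH 7.5 Tris. NADPH fluorescence (340/450 nm) read at 0 and 15 min.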

Inconclusive results are not listed. Active and inactive are the calls of the source. Unless noted, calls follow the shape of the full dose curve.

Glutathione peroxidase 1 (Homo sapiens), sequence (P07203 whole entry, looked up): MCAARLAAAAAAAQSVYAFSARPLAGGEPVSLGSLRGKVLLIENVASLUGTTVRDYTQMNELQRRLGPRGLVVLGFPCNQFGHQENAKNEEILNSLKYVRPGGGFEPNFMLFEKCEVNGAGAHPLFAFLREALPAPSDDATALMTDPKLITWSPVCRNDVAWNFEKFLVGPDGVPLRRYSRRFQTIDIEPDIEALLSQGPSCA
Alpha-galactosidase (Coffea arabica), sequence (Q42656 whole entry, looked up): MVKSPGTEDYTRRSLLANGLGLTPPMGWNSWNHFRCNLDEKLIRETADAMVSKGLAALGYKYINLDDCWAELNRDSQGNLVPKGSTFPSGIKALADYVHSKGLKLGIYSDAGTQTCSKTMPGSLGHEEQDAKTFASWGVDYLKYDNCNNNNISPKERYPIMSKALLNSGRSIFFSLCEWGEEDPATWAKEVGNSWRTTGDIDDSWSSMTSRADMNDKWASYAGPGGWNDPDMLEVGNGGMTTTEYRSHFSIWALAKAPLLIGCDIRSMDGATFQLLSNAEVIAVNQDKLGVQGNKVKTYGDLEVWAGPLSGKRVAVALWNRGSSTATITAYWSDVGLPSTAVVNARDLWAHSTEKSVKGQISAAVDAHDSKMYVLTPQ
Cytochrome P450 2C19 (Homo sapiens), sequence (P33261 whole entry, looked up): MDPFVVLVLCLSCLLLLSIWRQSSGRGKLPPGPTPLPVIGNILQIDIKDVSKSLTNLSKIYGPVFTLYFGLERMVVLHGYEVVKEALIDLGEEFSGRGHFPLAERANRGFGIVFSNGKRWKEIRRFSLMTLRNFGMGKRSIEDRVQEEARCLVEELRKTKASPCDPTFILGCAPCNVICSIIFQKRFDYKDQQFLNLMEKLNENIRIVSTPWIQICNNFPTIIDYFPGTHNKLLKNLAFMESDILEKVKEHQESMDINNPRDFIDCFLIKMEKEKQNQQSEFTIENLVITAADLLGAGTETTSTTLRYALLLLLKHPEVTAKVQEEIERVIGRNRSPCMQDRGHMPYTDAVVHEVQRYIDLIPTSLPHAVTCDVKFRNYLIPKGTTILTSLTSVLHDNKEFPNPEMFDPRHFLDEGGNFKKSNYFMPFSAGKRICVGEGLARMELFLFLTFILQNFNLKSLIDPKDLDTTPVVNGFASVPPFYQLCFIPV
Phospholipid hydroperoxide glutathione peroxidase GPX4 (Homo sapiens), sequence (P36969 whole entry, looked up): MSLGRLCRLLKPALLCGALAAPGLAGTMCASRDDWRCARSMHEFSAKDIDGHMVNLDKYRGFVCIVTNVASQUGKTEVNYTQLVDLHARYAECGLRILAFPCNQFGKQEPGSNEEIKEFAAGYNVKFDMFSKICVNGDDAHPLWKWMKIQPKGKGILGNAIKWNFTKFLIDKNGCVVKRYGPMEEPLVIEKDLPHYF
Cytochrome P450 2C9 (Homo sapiens), sequence (P11712 whole entry, looked up): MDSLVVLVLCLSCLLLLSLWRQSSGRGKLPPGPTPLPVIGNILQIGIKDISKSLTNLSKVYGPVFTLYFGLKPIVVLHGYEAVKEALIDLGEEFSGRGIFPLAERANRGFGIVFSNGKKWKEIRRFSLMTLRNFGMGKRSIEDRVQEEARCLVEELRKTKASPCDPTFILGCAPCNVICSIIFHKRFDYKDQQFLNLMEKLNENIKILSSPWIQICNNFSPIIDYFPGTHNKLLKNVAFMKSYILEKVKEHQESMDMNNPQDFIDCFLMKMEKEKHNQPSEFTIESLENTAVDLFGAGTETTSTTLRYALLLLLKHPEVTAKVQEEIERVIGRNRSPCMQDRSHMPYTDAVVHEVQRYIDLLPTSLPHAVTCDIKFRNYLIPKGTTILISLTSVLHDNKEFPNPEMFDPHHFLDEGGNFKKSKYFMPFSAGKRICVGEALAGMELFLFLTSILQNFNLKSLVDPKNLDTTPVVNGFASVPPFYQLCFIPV

Turning to `C=C1/C(=C/C=C2\CCC[C@]3(C)[C@@H]([C@H](C)CC[C@@H](O)C(C)C)CC[C@@H]23)C[C@@H](O)C[C@@H]1O`, the Potency entry in [1] and in assay [2] was “inactive” throughout.
With `CN1CCC2=C(C1)C(c1ccccc1)c1ccccc12` (centres undefined), the Potency entry in [1], in [3], in [2], in assay [4] and in assay [5] was “inactive” in each case.
Consider `C=C[C@]1(C)C[C@@H](OC(=O)CSC2C[C@H]3CC[C@@H](C2)N3C)C2(C)[C@H](C)CCC3(CCC(=O)[C@H]32)[C@@H](C)[C@@H]1O` (some centres undefined), for which the Potency entry in assay [1] and in assay [2] was “inactive” throughout.
Regarding `N#Cc1ccc2[nH]cc(CCCCN3CCN(c4ccc5oc(C(N)=O)cc5c4)CC3)c2c1`, the Potency entry in assay [1], in assay [2], in [6] and in assay [4] was “inactive” throughout.
As to `C[N+]1(CC2CC2)CC[C@]23c4c5ccc(O)c4O[C@H]2C(=O)CC[C@@]3(O)[C@H]1C5` (some centres undefined), the Potency result in assay [1], in [3], in [2], in [4] and in assay [5] was “inactive” throughout.
With `CCOC(=O)c1c[nH]c2cc(OCC(C)C)c(OCC(C)C)cc2c1=O`, the Potency result in assay [1] and in assay [3] was “inactive” each time. For the same compound, in [7], the activity change, negative = inhibition is -18.7%.
In the case of `CCOC(=O)N[C@@H]1CC[C@@H]2[C@@H](C1)C[C@H]1C(=O)O[C@H](C)C1[C@H]2/C=C/c1ccc(-c2cccc(F)c2)cn1` (some centres undefined), the Potency entry in assay [1], in assay [2], in [6] and in [4] was “inactive” in each case. Also, in assay [8], the Potency was 7.64 µM (active).
`CCOc1nc2cccc(C(=O)O)c2n1Cc1ccc(-c2ccccc2-c2noc(=O)[nH]2)cc1`: the Potency result in [1], in assay [3] and in assay [2] was “inactive” each time. For the same compound, the activity change, negative = inhibition in [7] was -24.5%.
Regarding `Cc1c(O)c(=O)ccn1C`, the values for the activity change, negative = inhibition in assay [9] and in assay [7] were 39.1% [at 11.4 µM] (inactive) and -14.9% [at 114 µM], respectively. Besides, the activity, negative = inhibition in [10] was 86.4% [at 11.4 µM] (inactive). The Potency result in assay [1], in [3] and in [2] was “inactive” throughout.
In the case of `CCC(c1ccccc1)c1noc(CCN(CC)CC)n1` (centres undefined), the Potency result in [1], in assay [3] and in [2] was “inactive” throughout. Also, the activity change, negative = inhibition in [7] is -15.7%.
With `CN1CC[C@H](CN2c3ccccc3Sc3ccccc32)C1`, the Potency entry in [1], in assay [2], in assay [6] and in assay [4] was “inactive” each time. Moreover, the Potency in assay [11] is 11.2 µM (active); in assay [8], 3.41 µM (active); in [7], 12.6 µM (active).
For the compound `CC[N+](C)(C)Cc1ccccc1Br`, the outcome in assay [12] and in assay [13] was inactive. The Potency result in assay [14], in assay [1], in [3] and in assay [4] was “inactive” each time.
As to `Cc1cc(C2=NOC(c3cc(Cl)cc(Cl)c3)(C(F)(F)F)C2)ccc1C(=O)NCC(=O)NCC(F)(F)F` (centres undefined), the Potency entry in [1], in assay [3], in [2], in [4] and in assay [5] was “inactive” throughout.
As to `C=C[C@H]1CN2CC[C@H]1C[C@@H]2[C@@H](OC(=O)OCC)c1ccnc2ccc(OC)cc12`, the Potency result in assay [1], in assay [3], in assay [2], in assay [4], in assay [5] and in [15] was “inactive” each time.
